Compound activity (PubChem BioAssay)
Shown is part of a subset that was picked to be rich in hits.
Sa helicase inh = S. aureus DNA helicase inhibition. inhibition, % (concentration not given with the values). AID 485395. purified S. aureus helicase, fluorescence unwinding assay. 120,000 tested, 0.05% active; in the data active = inhibition above about 25%, passing the limit was not always enough;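 note: 0% = mean of negative control wells and 100% = mean of positive control wells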
Sa growth inh = inhibitors of Staphylococcus aureus growth at 42 °C. S. aureus RN4220 growth, OD600, 20 h; hits give low values. relative growth, % (test concentration not listed). 170,000 tested, 0.53% active;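 active = relative growth at most 50% at the other temperature and 20+ points below 30 °C, or under 10% at both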
Numbers without * were called inactive; . = not tested or not shown; ! = not active in a repeat.

SMILES	Sa helicase inh	Sa growth inh
CC(=O)Nc1ccc(SCC(=O)N2CCCCC2C)cc1 (stereo not given)	-7	99
Cc1[nH]n2c(=O)cc(-c3ccccc3)nc2c1-c1ccccc1	-13	0.0*
Cc1nn(-c2ccccc2)c2[nH]cc(C(=O)Nc3ccccc3)c(=O)c12	5	8.8*
COCCCNc1oc(-c2ccccc2)nc1S(=O)(=O)c1ccccc1	20	92
Cn1ccnc1SC(=O)N1c2ccccc2Sc2ccccc21	2	118
CC[C@@]1(O)C[C@H](O[C@H]2C[C@H](N(C)C)[C@H](O[C@H]3C[C@H](O)[C@H](O[C@H]4CCC(=O)[C@H](C)O4)[C@H](C)O3)[C@H](C)O2)c2c(cc3c(c2O)C(=O)c2c(O)cccc2C3=O)[C@H]1C(=O)OC	.	76
CCN(C(=O)CSc1nnc(C)s1)c1ccccc1	7	86
Cc1ccc(Cl)cc1N1CCN(C(=O)Cn2nc(C)c3sc4ccccc4c3c2=O)CC1	.	114
Cc1ccc(C(C)C)c(OCCCCn2ccnc2)c1	4	-0.7*
Cc1ccc(-c2nnc(NC(=O)c3ccc4c(c3)OCCO4)o2)c(C)c1	.	64
COc1ccc(-c2n[nH]c(C(F)(F)F)c2-c2cc3ccccc3o2)c(O)c1	28	3.9*
O=C(NCc1csc(-c2cccs2)n1)c1ccc2c(c1)CCO2	.	115
O=C(Nc1nnc(-c2ccccc2)o1)c1ccccc1	15	0.0*
Oc1ccccc1C=Nc1cccc(N=Cc2ccccc2O)c1	1	109
COc1cc(C)c(S(=O)(=O)n2ccnc2)cc1C(C)C	-6	2.4*
Cc1[nH]c2ccccc2c(=O)c1CN1CCOCC1	-72	95
CCCCn1cnc2cc(NCc3ccccc3Cl)ccc21	.	1.0*
CCCCOc1ccc(C(=O)OCC2CCCN3CCCCC23)cc1OC (stereo not given)	13	43*
CC(=O)Nc1ccc(S(=O)(=O)Nc2ccccc2C(=O)NC(C)(C)C)cc1	20	104
CCCc1cc(O)c2c(C)cc(=O)oc2c1	5	5.2*
Cc1cc(C)n(-c2ccc(C(=O)NCCc3c[nH]c4ccccc34)cc2)n1	-21	101
O=c1oc2cc(Cl)c(O)c(Cl)c2s1	30	60
N#CC(C#N)=C(Nc1ccccc1Cl)SCc1cccc(F)c1	1	0.1*
N=c1c2c(-c3ccccc3)c(-c3ccccc3)n(Cc3ccco3)c2ncn1CCCN1CCOCC1	13	89
CC1(C)S[C@@H]2[C@H](NC(=O)COc3ccccc3)C(=O)N2[C@H]1C(=O)O	.	-0.9*
SMILES	Sa helicase inh	Sa growth inh
CC[C@H]1OC(=O)C[C@@H](O)[C@H](C)[C@@H](O[C@@H]2O[C@H](C)[C@@H](O[C@H]3C[C@@](C)(O)[C@@H](O)[C@H](C)O3)[C@H](N(C)C)[C@H]2O)[C@@H](CC=O)C[C@@H](C)C(=O)/C=C/C(C)=C/[C@@H]1CO[C@@H]1O[C@H](C)[C@@H](O)[C@@H](OC)[C@H]1OC	.	-0.2*
COc1ccc(NC(=O)CSc2nc3c(cc2C#N)C(=O)CCC3)cc1	17	.
O=C(Nc1nnc(C2CCCC2)s1)C1CC1	3	85
CCN(Cc1ccccc1)C(=O)Cc1ccccc1	.	103
CO/N=C(/C(=O)NC1C(=O)N2C(C(=O)O)=C(COC(N)=O)CSC12)c1ccco1 (stereo not given)	.	-1.0*
O=C(Nc1ccc(N2CCCCC2)cc1)Nc1ccc(F)cc1F	-35	98
CCCCn1nnnc1CSc1nc2cc(Cl)ccc2n1Cc1ccccc1	-18	96
C=CCN1C(=O)/C(=C2\SC(N3CCCCC3)=NC2=O)c2ccccc21	18	96
Cc1sc2nc[nH]c(=S)c2c1-c1ccccc1	11	-0.5*
CCc1ccc2[nH]c3nc(C)cc(C)c3c(=O)c2c1	21	105
CO[C@H]1/C=C/O[C@@]2(C)Oc3c(C)c(O)c4c(O)c(c(/C=N/N5CCN(C)CC5)c(O)c4c3C2=O)NC(=O)/C(C)=C\C=C\[C@H](C)[C@H](O)[C@@H](C)[C@@H](O)[C@@H](C)[C@H](OC(C)=O)[C@@H]1C	.	1.6*
Cc1csc(=O)n1CC(=O)OCCCn1c(=O)[nH]c2ccccc21	-10	87
N#C/C(=N\Nc1ccc(F)cc1)C(N)=S	-23	0.0*
NNC(=O)c1cc2ncc(C(F)(F)F)cc2s1	29	0.0*
Nc1cc(=O)[nH]c(=O)n1Cc1ccncc1	18	95
CCCn1nc(C(=O)N2CCc3ccccc32)c2ccccc2c1=O	-6	46*
COC(=O)c1sc(S(C)(=O)=O)c(C#N)c1-c1cccs1	-38	0.2*
CCn1c(O)c(C2=c3cc(Cl)ccc3=NC2=O)c2ccccc21	-13	93
CN1C(=O)/C(=C/c2ccc(C(=O)NCc3ccccc3)cc2)Oc2ccccc21	-4	102
COc1ccc2nc(/C(C)=N/O)sc2c1	1	.
Oc1c(CN2CCCCC2)cc(Cl)c2cccnc12	13	.
CO[C@H]1C=CO[C@@]2(C)Oc3c(C)c(O)c4c(O)c(c(C=NN5CCN(C6CCCC6)CC5)c(O)c4c3C2=O)NC(=O)C(C)=CC=C[C@H](C)[C@H](O)[C@@H](C)[C@@H](O)[C@@H](C)[C@H](OC(C)=O)[C@@H]1C	.	3.9*
COc1cc2c(cc1OC)C(=O)C(CC1CCN(Cc3ccccc3)CC1)C2 (stereo not given)	.	46*!
CCOC(=O)/C=C1\SC(C)C(=O)N1CC(=O)c1ccc(Br)cc1 (stereo not given)	-25	129
CC(C)N(C(=O)COc1ccc2ccccc2c1)C(C)C	-4	107
SMILES	Sa helicase inh	Sa growth inh
CO/N=C(/C(=O)NC1C(=O)N2C(C(=O)OC(C)OC(C)=O)=C(COC(N)=O)CSC12)c1ccco1 (stereo not given)	.	26
Nc1nc(CN2CCCCC2)nc2ccccc12	-11	79
NS(=O)(=O)c1ccc(S(=O)(=O)NCC(=O)c2ccccc2)cc1	1	93
CCN(CC)Cc1nc2sc(C)c(C)c2c(=S)[nH]1	-13	-0.7*
O=c1c2c(nc3cc(-c4ccccc4)[nH]n13)CCC2	-3	100
O=C(O)CCCn1cc(NC(=O)CCc2ccccc2)cn1	1	104
COc1ccc(N=Cc2cc(C=Nc3ccc(OC)cc3)c(S(=O)(=O)C(C)(C)C)s2)cc1	4	87
COc1cccc(Cn2nnc3c(=O)[nH]c(C4CCN(C(=O)c5ccccc5Cl)CC4)nc32)c1	.	0.4*
Cn1c(CSc2nc(N)cc(N)n2)nnc1SC/C=C/c1ccccc1	5	95
Cc1ccc(OC(=O)c2cccnc2)cc1	-5	98
CNCC(=O)N(C)c1c(N)n(Cc2ccccc2)c(=O)[nH]c1=O	-9	101
Cc1ccc2cc(CCNC(=O)C3CCCCC3)c(=O)[nH]c2c1	-6	82
O=C(NCc1ccccn1)c1cccnc1SCCS(=O)(=O)c1ccc(C(F)(F)F)cn1	.	94
COC(=O)c1c(COc2ccccc2)n[nH]c1C	.	113
CCOc1ccc(NC(=O)CSC2CCCCC2)cc1	10	.
CC[C@@H]1OC(=O)C[C@@H](O)[C@H](C)[C@@H](O[C@@H]2O[C@H](C)[C@@H](O)[C@H](N(C)C)[C@H]2O)[C@@H](CCN2C[C@H](C)C[C@H](C)C2)C[C@@H](C)C(=O)/C=C/C(C)=C\[C@@H]1CO[C@@H]1O[C@H](C)[C@@H](O)[C@@H](OC)[C@H]1OC	.	0.5*
CC(C)(CNC(=O)Cc1ccsc1)N1CCOCC1	-6	95
N#CSc1c(Cl)nc2sccn12	0	1.8*
